Screening results: PubChem BioAssay, National Center for Advancing Translational Sciences (NCATS)
This is a sample that favours compounds with a hit; in the whole collection about 10% have one here.
IMPase cell inh: cell-permeable inhibitors of inositol monophosphatase (IMPase); CHO-M1 cells, IP1 accumulation, HTRF TR-FRET ratio; AID 901; 120,000 tested, under 10 active; inhibition (IP1 accumulation), % at 46.1 µM; active = well fitted curve in the direction sought with a large enough effect in the signal ratio, not every such curve was filed as active; inconclusive = small, poorly fitted or top-dose-only effect, or a change in a side signal; inactive = no such curve, though single readings can be large or run the other way; the % refers to the signal ratio;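 also: cells stimulated with carbachol in lithium chloride buffer; plate controls were DMSO basal wells for no effect and reference inhibitor wells for full effect; higher means more IMPase inhibition seen as more IP1 and lower FRET ratio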
Target sequence (P97697 whole entry, looked up): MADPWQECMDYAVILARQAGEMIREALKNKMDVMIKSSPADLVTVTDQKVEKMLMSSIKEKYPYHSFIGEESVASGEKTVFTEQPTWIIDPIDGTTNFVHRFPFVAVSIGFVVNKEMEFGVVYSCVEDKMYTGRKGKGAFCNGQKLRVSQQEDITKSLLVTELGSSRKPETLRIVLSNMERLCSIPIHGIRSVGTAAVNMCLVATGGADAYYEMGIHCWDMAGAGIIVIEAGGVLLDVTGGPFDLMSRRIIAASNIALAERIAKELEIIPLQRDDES
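Measured: the HTRF emission ratio (665/620 nm) plus the 620 nm donor channel, each fitted to the Hill equation to give AC50. Cells were CHO-M1 given compounds up to 46 uM and a 30 min carbachol stimulation at 37C.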
Luc counter: Kinase-Glo luciferase inhibition (counter-screen); Q27757; Kinase-Glo luciferase, ATP luminescence, 8 min; Potency, µM (doses to about 38.3 µM), inactives show top-dose activity change, negative = inhibition, actives largely listed as inhibitors; 200,000 compounds, 0.28% hits; AID 1379; active = well fitted inhibition curve with a large enough effect; inconclusive = small, poorly fitted or top-dose-only effect; also: potency is read from the fitted curve at half-maximal effect; nearly all actives have a fitted effect of over 60% in size
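Compound is pinned into ATP-containing buffer (10 uM ATP, imidazole pH 7.2, 7 mM MgCl2). Kinase-Glo luciferase reagent is then added. Light output is recorded following an 8-min room-temperature incubation.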
HPGD block: HPGD (human) dehydrogenase inhibition; P15428; purified HPGD, NADH fluorescence kinetic, PGE2 substrate; AID 894; Potency, µM, without a hit: at the highest dose activity change, negative = inhibition, most hits filed as inhibitors; 150,000 compounds, 4.3% hits; also: potency is read from the fitted curve at half-maximal effect
Target sequence (P15428 whole entry, looked up): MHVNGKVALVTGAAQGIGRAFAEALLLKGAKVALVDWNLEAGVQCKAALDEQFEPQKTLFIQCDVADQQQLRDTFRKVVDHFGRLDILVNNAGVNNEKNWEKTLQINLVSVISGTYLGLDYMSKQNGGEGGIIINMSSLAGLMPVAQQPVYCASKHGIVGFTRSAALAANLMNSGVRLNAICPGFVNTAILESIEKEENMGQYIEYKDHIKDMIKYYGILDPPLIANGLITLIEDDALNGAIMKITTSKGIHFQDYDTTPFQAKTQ
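NADH formation kinetics: reaction with 30 uM PGE2 and 1 mM NAD+ (final), 20 nM enzyme, Tris-HCl pH 8 with Tween 20, after 15 min compound preincubation at room temperature. Fluorescence change, last versus first of five reads.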
ALDH1A1 block: blocks purified human ALDH1A1 activity; AID 1030; P00352; Potency, µM (top dose mostly 75.3 µM), for the others: top-dose activity, negative = inhibition, hits mostly inhibitors; 220,000 compounds, 7.3% hits; Purified ALDH1A1, NADH fluorescence, propionaldehyde substrate;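 also: potency is read from the fitted curve at half-maximal effect; plate controls were no enzyme wells and a reference inhibitor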
Lamin A splicing: changes lamin A minigene splicing in HeLa cells | HeLa LMNA splicing GFP/RFP minigene ratio, 48 h | Potency, µM (titrated, usually from 46.1 µM), inactives show at the top dose ratio change, negative = inhibition, usual class: inhibitors | 200,000 compounds, 0.01% hits | AID 1487; active = well fitted inhibition curve with a large enough effect in the signal ratio, with a control signal flat, not every such curve was filed as active; inconclusive = small, poorly fitted or top-dose-only effect, or effect the other way, or a change in a side signal; the % refers to the signal ratio; also: potency is read from the fitted curve at half-maximal effect
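S3 HeLa cells stably expressing lamin A-EGFP splicing minigene plus DsRed2, 600 cells/well, 48 h compound exposure at 37C. Laser-scanning cytometry; analysed as GFP (500-530 nm)/RFP (575-640 nm) total intensity ratio; 0.5% DMSO vehicle.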
PNC assembly inh: perinucleolar compartment assembly inhibition. PC3M PTB-GFP, PNC prevalence imaging, 16 h; active compounds read low. activity change (PNC), negative = inhibition, % at 10 µM. 140,000 compounds, 3.1% hits. AID 2417;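 active = readout at or below -70, meaning at least 70% loss of cells showing the perinucleolar compartment, a nuclear body marking cancer cells; inconclusive = readout between -30 and a set limit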;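 also: plate controls were DMSO wells for no effect and camptothecin positive control wells for full effect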
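PC3M cells stably expressing PTB-GFP, 750–1000 cells/well, treated 16 h at 37 °C with compound (23 nl of library stock), in duplicate. After paraformaldehyde fixation and Hoechst stain, imaged at 20x; PNC prevalence scored by image analysis.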
* hit, by the source's call; i = inactive; ? = inconclusive; nt = no result shown; [ ] = another dose, or the depositor's remark. Unless noted, calls follow the shape of the dose curve; as a rule, active = well fitted inhibition curve with a large enough effect (not every such curve was filed as active); inconclusive = small, poorly fitted or top-dose-only effect, or another doubt; inactive = no such curve, though single readings can be large or run the other way. Unless noted, % is scaled to controls: 0 for no effect and ±100 for the full control effect.

SMILES	IMPase cell inh	Luc counter	HPGD block	ALDH1A1 block	Lamin A splicing	PNC assembly inh
CC[C@H](C)C(=O)O[C@H]1C[C@H](O)C=C2C=C[C@H](C)[C@H](CC[C@@H](O)C[C@@H](O)CC(=O)O)[C@H]21	nt	0%	-4%	7%	nt	nt
Nc1ccc(Sc2ccc([N+](=O)[O-])cc2)cc1	nt	2%	nt	-7%	nt	nt
S=C(S)NCCCn1ccnc1	nt	-2%[7.66 µM]	-10%	-4%[13.5 µM]	nt	nt
Cc1cc(NC(=O)c2ccc3c(c2)OCO3)ccc1NC(=O)c1ccco1	12	11µM*	-13%	-4%	-7%	-3
C=C1c2cccc(C(F)(F)F)c2O[C@H](C(=O)OCC)[C@@H]1CCCCCC	nt	-1%[39.9 µM]	0%	4%	nt	nt
C=CCN(CC=C)C(=O)C1CCC(C(=O)N(CC=C)CC=C)CC1 (stereo not given)	0	-2%	-11%	-2%	-9%	-88*
CC(Nc1oc(-c2ccco2)nc1C#N)c1ccccc1 (stereo not given)	nt	-2%	?	?	?	-10
N[C@H](C(=O)O)[C@@H]1[C@@H](C(=O)O)C1(F)F	-4	0%	-5%	8%	nt	nt
COc1ccc(CC2(CO)CCN(S(=O)(=O)c3c(C)nn(C)c3Cl)CC2)cc1	nt	3%	nt	-4%	nt	nt
Cc1ccc(NC(=S)Nc2cccc(S(=O)(=O)Nc3c(C)n(C)n(-c4ccccc4)c3=O)c2)cc1	nt	2%	nt	?	nt	nt
CCc1nnc(NC(=O)CSc2nnc3ncccn23)s1	-10[1.84 µM]	4%	-27%	?	-6%	-82*
COc1ccc2c(c1)CCc1c(C(=O)N3CCCc4ccccc43)noc1-2	5	2%	-23%	4.5µM*	?	-18
CCC1=C2CC[C@H]3C(=O)N(c4ccccc4)C(=O)[C@H]3[C@H]2[C@@]2(Cc3ccccc3)C(=NCCOC)OC(=O)N2C1=O	nt	-2%	-14%	3%	nt	nt
CNc1c(NC(=O)c2cc(OC)cc(OC)c2)c(=O)oc2ccccc12	-2	nt	nt	nt	nt	nt
CNC(=O)C1CCN(C(=O)N2CC(C)Oc3ccc(Cl)cc32)CC1 (stereo not given)	nt	nt	nt	nt	-15%[46 µM]	nt
CCNC(=O)C1CCN(S(=O)(=O)c2ccc3c(c2)CCCN3C(C)=O)CC1	nt	nt	nt	nt	15%[46 µM]	nt
CCCc1cc(C(=O)NNC(=S)Nc2cccc(C)c2)cs1	nt	-4%	?	10µM*	?	-20
CCOC(=O)c1ccc(N2CSC3=C(C#N)C(c4cccs4)CC(=O)N3C2)cc1 (stereo not given)	-1	5%	-7%	22µM*	0%	-10
Cc1ccc(COc2ccccc2C(=S)N2CCCC2)cc1	nt	-2%	nt	25µM*	-21%[46 µM]	nt
Cc1ccc(OCCNc2cc(N3CCN(CCO)CC3)ccc2[N+](=O)[O-])cc1C	nt	-1%	35µM*	?	-10%	57
Cc1ccc(NC(=O)Cn2c(=O)cnc3ccccc32)cc1S(=O)(=O)N(C)C	6	3%	-13%	14µM*	?	?
CC(Oc1ccc(F)cc1)C(=O)/C=C\N(C)C (stereo not given)	4	2%	-26%	8%	-10%	-88*
NC(=O)C[C@@H](N)c1nn[nH]n1	nt	-3%[7.66 µM]	-5%	4%[13.5 µM]	nt	nt
CC(C1CCCC(=O)C1)[N+](=O)[O-] (stereo not given)	nt	-2%	-2%	-11%	nt	nt
O=C(c1cnccn1)N1CCC[C@@]2(CCN(Cc3ccccc3)C2)C1	nt	1%	-11%	10%	nt	nt
SMILES	IMPase cell inh	Luc counter	HPGD block	ALDH1A1 block	Lamin A splicing	PNC assembly inh
NNc1ncnc2c1cnn2-c1ccccc1	0	-4%	-20%	18µM*	?	?
O=C(c1ccc(Cl)cc1)c1c[nH]c(C(=O)NNc2ccccc2)c1	nt	2%	nt	20µM*	?	nt
COc1ccc(OC2C(O)COC2/C=C/c2ccccc2)cc1 (stereo not given)	nt	nt	nt	4%[13.5 µM]	nt	nt
O=C(N/N=C/c1ccc2c(c1)OCO2)c1cccs1	nt	13µM*	-11%	2%	8%	15
Cc1cc(C=O)c(C)n1-c1ccc(N2CCOCC2)cc1	nt	3%	0%	3.2µM*	?	-13
O=c1c(-c2ccc(O[C@@H]3O[C@H](CO)[C@@H](O)[C@H](O)[C@H]3O)cc2)coc2cc(O)cc(O)c12	3	1%	-18%	?	nt	nt
COc1ccc(CNC(=O)C(OC(=O)c2ccco2)c2ccc(OC)cc2)cc1 (stereo not given)	9	0%	-16%	6.3µM*	-10%	45
CC(=O)c1sc(NC(=O)COc2c(C)cc(Cl)cc2C)nc1C	nt	-2%	nt	4%	nt	nt
Cc1cc(C(C)(C)C)nc2[nH]n(-c3ccccc3)c(=O)c12	8	-1%	16µM*	-2%	-7%	1
Ic1ccc2c(c1)N(c1ccccc1)c1cc(Nc3ccc4nc5ccc(I)cc5[n+](-c5ccccc5)c4c3)ccc1N2	nt	-11%[7.66 µM]	-16%	?	nt	nt
COc1ccc(CNC(=O)C(=O)NCC(c2cccnc2)N2CCN(c3ccccc3)CC2)cc1 (stereo not given)	nt	nt	nt	nt	5%[46 µM]	nt
O=C(O)/C=C/C(=O)NCCc1ccccc1	nt	-1%	nt	-16%	nt	nt
Cc1ccccc1C(=O)Nc1ccccc1C(=O)OCc1cc(=O)n2ccsc2n1	nt	nt	nt	nt	11%[46 µM]	nt
COc1ccc(NC(=O)Cn2c(=O)oc3cc(S(=O)(=O)N4CCCCC4C)ccc32)cc1 (stereo not given)	nt	nt	nt	nt	21%[46 µM]	nt
Cc1cccc(/C=C2/SC(=O)N(Cc3ccccc3)C2=O)n1	6	-2%	-4%	6.3µM*	4%	31
CCOC(=O)CC(=O)CSc1[nH]c(=O)cc(C)c1C#N	0	-5%	14µM*	-1%	-2%	-9
Cc1ccccc1Oc1ccc(NC(=O)C2CC=CCC2C(=O)O)cc1 (stereo not given)	nt	-2%	1%	2.2µM*	?	-83*
